Tau fluor cs: Counterscreen qHTS for Inhibitors of Tau Fibril Formation, Fluorescence Polarization. tau K18 P301L Alexa594 fluorescence, heparin fibrillization. Potency, µM (series often up to 57.7 µM). hit rate 0.93% among 280,000; also: nearly all actives have a fitted effect of over 55% in size
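Human tau K18 P301L (15 uM unlabeled, 0.24 uM Alexa 594-labeled) in 100 mM sodium acetate pH 7 with 20 uM heparin, 6 hr at 37 C. ThT 30 uM added, 1 hr ambient; Alexa 594 FP and total fluorescence read at 555/632 nm.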
HttQ103 aggreg: qHTS Multiplex Assay to Identify Dual Action Probes in a Cell Model of Huntington: Aggregate Formation (GFP); PC12 HttQ103-GFP aggregates, Acumen cytometry, 40 h; Potency, µM (titrated, usually from 46.1 µM), most hits filed as inhibitors; hit rate 1.1% among 220,000; AID 1688, 2009; also: nearly all actives have a fitted effect of over 60% in size
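Steps: seed 1500 PC12 HTTQ103-GFP cells/well; add tebufenozide, 100 nM final; add compound titration; add ATPLite reagent; quantify GFP aggregates by laser scanning cytometry.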
Tau FP inhib: qHTS for Inhibitors of Tau Fibril Formation, Fluorescence Polarization | hit rate 0.39% among 280,000 | K18 P301L tau heparin fibrillization, Alexa594 FP, 6 h | Potency, µM (top dose mostly 57.7 µM), usual class: inhibitors | AID 1468, 2008 | Microtubule-associated protein tau (Homo sapiens), P10636; also: nearly all actives have a fitted effect of over 55% in size
Target sequence (P10636 561-689 P618L limits assumed): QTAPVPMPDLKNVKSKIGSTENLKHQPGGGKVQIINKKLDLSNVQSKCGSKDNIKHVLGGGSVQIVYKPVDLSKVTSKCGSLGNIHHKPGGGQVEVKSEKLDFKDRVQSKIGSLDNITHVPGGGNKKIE
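Read-out: fluorescence polarization of Alexa 594-labeled tau (0.24 uM), 555 nm excitation, 632 nm emission. Mixtures held 15 uM unlabeled K18 P301L, compound and 20 uM heparin, pH 7 acetate buffer, incubated 6 hr at 37 C.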
Tau ThT inhib: qHTS for Inhibitors of Tau Fibril Formation, Thioflavin T Binding; Microtubule-associated protein tau (Homo sapiens), P10636; recombinant tau K18 P301L, heparin-induced fibrillization, ThT fluorescence; Potency, µM (series often up to 57.4 µM), actives largely listed as inhibitors; hit rate 2.1% among 270,000; AID 1460, 2008; also: nearly all actives have a fitted effect of over 55% in size
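ThT emission at 510 nm, taken 1 hr after adding 30 uM dye, quantifies aggregates formed when 20 uM heparin acts on human tau K18 P301L for 6 hr at 37 C.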
HTT cytoprotect: qHTS Multiplex Assay to Identify Dual Action Probes in a Cell Model of Huntington: Cytoprotection (ATP); PC12 HTT-Q103 induced, cytoprotection, ATP luminescence, 40 h; Potency, µM (doses to about 56.4 µM), most hits filed as activators; hit rate 0.14% among 230,000; AID 1471, 2008; also: nearly all actives have a fitted effect of over 45% in size
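Stable PC12 Q103-GFP cells in serum-supplemented, phenol red-free DMEM; induction by tebufenozide at 100 nM final; compound dose series; cell viability quantified luminescently from ATP.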
A number is an active result; - = inactive; ? = inconclusive; . = no result shown; [ ] = dose if it differs, or a comment. Most compounds without a hit are left out; they make up all but 3.7% or so of the library. Calls follow the shape of the dose curve; as a rule, active = well fitted curve in the direction sought with a large enough effect; inconclusive = small, poorly fitted or top-dose-only effect, or another doubt; inactive = no such curve, though single readings can be large; an effect the other way counts as inactive or inconclusive.

SMILES	Tau fluor cs	HttQ103 aggreg	Tau FP inhib	Tau ThT inhib	HTT cytoprotect
Clc1cccc(Cl)c1CNc1ccc(N2CCCC2)cc1	?	?	?	7.9µM	-
Brc1ccc(N=Nc2ccc3ccccc3n2)cc1	-	-[9.22 µM]	-	1.1µM	-[10 µM]
COc1ccc2c(=O)c3c(=O)n(Cc4ccco4)c(-c4ccco4)nc3oc2c1	?	-	-	28.2µM	-
Cc1ccc(Cn2nnc3c(=O)[nH]c(C(=O)NCc4ccco4)nc32)cc1	-	-	-	-	-
Nc1ccc(-c2nc3ccc(-c4nc5ccccc5o4)cc3[nH]2)cc1	16µM[quencher]	-	-	8.9µM	-
Cc1nnc(N/N=C/c2cc([N+](=O)[O-])c(N3CCC(C)CC3)cc2N2CCC(C)CC2)n1N	?	?	-	18µM	-
O=C(Cc1cccs1)N1CCN(c2ccc([N+](=O)[O-])cc2)CC1	-	-	-	3.5µM	-
CCOC(=O)N1CCc2c(sc3c2c(=O)n(CCc2ccccc2)c(=O)n3Cc2cc(C)ccc2C)C1	-	.	-	-	.
O=C(Nc1ccccc1NC(=O)c1csnn1)c1csnn1	-	-[9.22 µM]	-	-	-[10 µM]
COC(=O)C1=C(C(=O)OC)SC(=C2C(=S)C(C)(C)N(C(=O)CC(C)C)c3ccccc32)S1	?	-	?	1.1µM	-
O=[N+]([O-])c1cccc(-c2ccc(C(=S)N3CCN(c4ccccc4)CC3)o2)c1	?	-[9.22 µM]	?	20µM	-[10 µM]
CCOC(=O)c1[nH]c2ccccc2c1NC(=O)c1ccccc1OC	?	.	-	?	.
COc1ccccc1CNc1ncnc2ccc(-c3ccccc3C#N)cc12	.	.	.	.	-
CN(CC(=O)NCc1ccccc1)S(=O)(=O)c1ccc2[nH]c3c(c2c1)CCCC3	?	.	?	-	.
COc1cccc2c1cc1c(=O)n(CC(=O)N3CCN(c4cccc(C(F)(F)F)c4)CC3)nc(C)n12	-	.	-	-	.
O=C1/C(=C/c2ccccc2)Nc2ccccc21	-	?	-	13µM	-
Cc1ccc2c(C(=O)N3CCN(c4ccccc4)CC3)cc(-c3cccnc3)nc2c1C	-	10µM	-	-	-[10 µM]
Cc1ccc(C)c(N2CCN(C3(c4ccccc4)C(=O)c4ccccc4C3=O)CC2)c1	-	.	-	-	.
O=C(NCc1nc(-c2ccc(C(F)(F)F)cc2)no1)Nc1cc(Cl)cc(Cl)c1	?	-[9.22 µM]	16µM	.	-[10 µM]
Cc1[nH]n(-c2ccccc2)c(=O)c1C=Nc1cccc2cccnc12	?	?	-	?	-[10 µM]
CCC(=O)N(CC)C1=C(O)c2ccccc2C(=O)C1=O	?	-	?	16µM	-
Cn1cccc1/C=C1\SC(=S)N(NC(=O)c2cccc(Cl)c2)C1=O	?	-	-	4µM	-[10 µM]
Cc1cc(Cl)ccc1OCC(=O)OCC(=O)Nc1ccc(F)c([N+](=O)[O-])c1	11µM[quencher]	-	?	?	.
N=C1/C(=C\c2ccc(SCc3ccccc3)o2)C(=O)N=C2SC(CC(=O)N3CCOCC3)=NN12	-	-[9.22 µM]	-	14µM	-[10 µM]
Cc1ccc(S(=O)(=O)N(C(=O)c2ccco2)c2cc3sc(=O)oc3c3ccccc23)cc1	?	?	22µM	14µM	.
SMILES	Tau fluor cs	HttQ103 aggreg	Tau FP inhib	Tau ThT inhib	HTT cytoprotect
O=C(NCc1ccccc1)c1ccc2nccnc2c1	-	-	-	-	-
CC1=NOC(=O)/C1=C\c1ccc(-c2cccc(Cl)c2)o1	?	?	-	16µM	-
COc1ccc(/C=C2/CCc3ccccc3C2=O)cc1CN1CCOCC1	-	-	-	?	.
Cc1ccc(S(=O)(=O)Nc2ccccc2C(=O)c2ccc(C)c(C)c2)cc1	.	.	.	.	-[10 µM]
Oc1ccc(Br)cc1C=Nc1ccc(Cl)cc1	-	-	-	-	-
CC(C)(C)n1ncc(Oc2ccccc2[N+](=O)[O-])c(Cl)c1=O	-	13µM	-	-	.
COc1ccc(NC(=O)Nc2cccc(OCc3cc(=O)n4cccc(C)c4n3)c2)c(OC)c1	7.1µM[quencher]	.	?	?	.
CCOC(=O)N1CCN(C(=O)c2cc(COc3ccc4ncccc4c3)on2)CC1	-	-[9.22 µM]	-	?	-[10 µM]
